Test [1] is described as follows: qHTS for Inhibitors of the Functional Ribonucleoprotein Complex (vRNP) of Lassa (LASV) Arenavirus: LASV Primary Screen - GLuc reporter signal (AID 1347082; calls by dose curve; tested in HEK293 reporter line; note: nearly all actives have a fitted effect of over 60% in size; note: potency is the fitted concentration of half-maximal effect; for activity change, negative = inhibition: % is set by controls: 0 for no effect and ±100 for the full control effect). (Quantitative high-throughput screening tests each substance at several concentrations.)
Test [2] can be described thus: qHTS for Inhibitors of the Functional Ribonucleoprotein Complex (vRNP) of Lassa (LASV) Arenavirus: Viability assay - alamar blue signal for LASV Primary Screen (AID 1347083; calls by dose curve; tested in HEK293 reporter line; note: nearly all actives have a fitted effect of over 80% in size; note: potency is the fitted concentration of half-maximal effect; for activity change, negative = reduced viability: % is set by controls: 0 for no effect and ±100 for the full control effect).
A short description of test [3]: qHTS for Inhibitors of the Functional Ribonucleoprotein Complex (vRNP) of Lymphocytic Choriomeningitis Arenaviruses (LCMV): Viability assay - alamar blue signal for LCMV Primary Screen (AID 1347085; calls by dose curve; tested in HEK293 reporter line; note: nearly all actives have a fitted effect of over 80% in size; note: potency is the fitted concentration of half-maximal effect; for activity change, negative = lower viability: % is set by controls: 0 for no effect and ±100 for the full control effect).
For test [4], the target named is Nucleoprotein (Lymphocytic choriomeningitis virus (strain Armstrong)) (UniProt P09992). Briefly: qHTS for Inhibitors of the Functional Ribonucleoprotein Complex (vRNP) of Lymphocytic Choriomeningitis Arenaviruses (LCMV): LCMV Primary Screen - GLuc reporter signal (AID 1347086). For activity change, negative = inhibition: % is set by controls: 0 for no effect and ±100 for the full control effect. Note: nearly all actives have a fitted effect of over 70% in size. Note: potency is the fitted concentration of half-maximal effect.
Sequence of Nucleoprotein (Lymphocytic choriomeningitis virus (strain Armstrong)) (P09992 whole entry, looked up): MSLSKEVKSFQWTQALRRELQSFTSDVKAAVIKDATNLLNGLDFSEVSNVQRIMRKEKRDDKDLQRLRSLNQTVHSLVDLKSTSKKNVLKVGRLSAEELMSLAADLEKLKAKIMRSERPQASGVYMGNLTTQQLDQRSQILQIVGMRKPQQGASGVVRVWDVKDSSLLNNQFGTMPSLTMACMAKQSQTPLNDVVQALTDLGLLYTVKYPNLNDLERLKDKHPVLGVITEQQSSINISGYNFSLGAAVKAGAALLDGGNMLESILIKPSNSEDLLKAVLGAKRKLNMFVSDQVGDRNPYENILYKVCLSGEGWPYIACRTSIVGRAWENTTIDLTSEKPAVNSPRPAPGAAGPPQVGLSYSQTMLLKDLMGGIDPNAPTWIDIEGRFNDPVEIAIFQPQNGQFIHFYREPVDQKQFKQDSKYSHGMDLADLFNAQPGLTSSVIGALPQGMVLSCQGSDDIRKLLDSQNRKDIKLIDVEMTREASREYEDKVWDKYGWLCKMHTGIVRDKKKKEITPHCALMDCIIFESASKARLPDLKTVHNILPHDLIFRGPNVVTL
For test [5], the system named is CRL-7250. In words: qHTS assay to identify novel small-molecules to repurpose for Merkel cell carcinoma treatment (AID 1296009; active = well fitted inhibition curve with a large enough effect; note: nearly all actives have a fitted effect of over 60% in size). The settings on record: MCC and control cell lines, CellTiter-Glo viability, 72 h; series mostly up to 92 µM. The essentials:
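CellTiter-Glo luminescence after 72 hr compound exposure at 37 degree celsius gave cell viability. Libraries NPC and MIPE were run as 8- and 11-point dose responses; RLUs normalized to DMSO (negative) and no-cell (cytotoxicity) controls.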

The nature of test [6]: Cytotoxicity counterscreen for inhibitors of SARS-CoV-2 cell entry (AID 1645845). Note: nearly all actives have a fitted effect of over 50% in size. The method, boiled down:
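Counterscreen run in the same HEK293-ACE2 line as the pseudotyped-particle entry assay, without particles. Viability after 48 h at 37 C was read as ATP luminescence, scaled between cell-containing and cell-free wells.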
For orientation: The purpose of a counterscreen is to sort out artefacts and off-target activity.

Test [7] can be described thus: Primary qHTS to identify inhibitors of SARS-CoV-2 cell entry (AID 1645846). Note: nearly all actives have a fitted effect of over 45% in size. The note with it: activity change, negative = inhibition: at 57.1 µM (top of the series) unless noted. The essentials:
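Entry measured by luciferase signal 48 h after adding SARS-CoV-2-S pseudotyped MLV particles to HEK293-ACE2 cells preincubated 1 h with compounds. Normalisation: bald particles and spike particles.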

Test [8] can be described thus: Primary qHTS for inhibitors of SARS-S pseudo-typed particle cell entry (AID 1479145). Note: nearly all actives have a fitted effect of over 45% in size.
A short description of test [9]: Primary qHTS for Huh7 cytotoxicity: counterscreen for inhibitors of MERS-S pseudotyped particle cell entry (AID 1479147). The settings on record: outcome: dose series up to 57.1 µM unless noted.
A short description of test [10]: Primary qHTS for inhibitors of MERS-S pseudo-typed particle cell entry (AID 1479149). Note: nearly all actives have a fitted effect of over 60% in size.
Test [11] is described as follows: Primary qHTS for Vero E6 cytotoxicity: counterscreen for inhibitors of SARS-S pseudo-typed particle cell entry (AID 1479150). The note with it: outcome: dose series up to 57.1 µM unless noted.
A short description of test [12]: Confirmatory qHTS for VERO E6 Cytotoxicity Assay: Counterscreen for SARS-CoV-2 CPE Assay (AID 1508605). Note: % is set by controls: 0 for no effect and ±100 for the full control effect; nearly all actives have a fitted effect of over 60% in size.
Test [13] is described as follows: Confirmatory qHTS for activators (rescue) of SARS-CoV-2 Cytopathic Effect (CPE) (AID 1508606). Note: potency is the fitted concentration of half-maximal effect; nearly all actives have a fitted effect of over 70% in size.
Test [14] is described as follows: qHTS profiling of the MIPE4 collection as inhibitors of Plasmodium falciparum (3D7) proliferation (AID 743344; call rule not given here;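 note: scaled between DMSO vehicle wells and 0.29 µM artemisinin as full inhibition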). The note with it: P. falciparum 3D7 in erythrocytes, SYBR Green DNA fluorescence, 72 h; at 28.5 µM (top of the series) unless noted. The essentials:
(§1)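 Parasite DNA was quantified by SYBR Green I fluorescence (ex 485, em 535 nm) after overnight lysis in saponin/Triton buffer at room temperature. Cultures at 0.3% parasitemia and 2.5% hematocrit were first exposed to compound for 72 h at 37 C; signals were normalised to artemisinin (0.29 uM) and vehicle wells.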

Test [15] can be described thus: qHTS profiling of the MIPE4 collection as inhibitors of Plasmodium falciparum (DD2) proliferation (AID 743345; call rule not given here). The settings on record: P. falciparum Dd2 in erythrocytes, SYBR Green DNA, 72 h; at 28.5 µM (top of the series) unless noted. The essentials: as §1
A short description of test [16]: qHTS profiling of the MIPE4 collection as inhibitors of Plasmodium falciparum (HB3) proliferation (AID 743347; call rule not given here;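 note: plate controls were DMSO vehicle wells for no effect and artemisinin wells for full effect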). The settings on record: P. falciparum HB3 in erythrocytes, SYBR Green DNA, 72 h; at 28.5 µM (top of the series) unless noted. The method, boiled down: as §1

Records with an inconclusive call do not appear. Activity calls are given as the source filed them. Unless noted, calls come from the whole dose curve.

In the case of `CCOC(=O)N1CCN([N+]([O-])=NOc2cc(ON=[N+]([O-])N3CCN(C(=O)OCC)CC3)c([N+](=O)[O-])cc2[N+](=O)[O-])CC1`, the Potency entry in [1], in [2], in test [3], in test [4] and in test [5] was “inactive” each time.

Take `CN(C)c1nc(Cc2ccc(NC(=O)c3ccc(C(F)(F)F)cc3)cc2)nc(N(C)C)c1CC(=O)O`: the Potency entry in test [1], in test [2], in [3], in test [4] and in test [5] was “inactive” throughout.

In the case of `CN(C)CCC=C1c2ccccc2COc2ccc(CC(=O)O)cc21`, the Potency result in test [1], in [2], in test [3], in test [4] and in test [5] was “inactive” each time.

Regarding `CC1C(=O)OC2C(O)C34C5CC(C(C)(C)C)C36C(OC(=O)C6O)OC4(C(=O)O5)C12O` (stereo not drawn), the Potency result in test [1], in test [2], in test [3], in test [4] and in [5] was “inactive” throughout.

Regarding `CC(C)(C)[C@H](NC(=O)c1ccc(N)c(Cl)c1)C(=O)N1CCC[C@@H]1C(=O)N[C@H](C#N)CC(=O)O`, the activity change, negative = inhibition is -4.12% [at 5.82 µM] (inactive) in test [1] and 63.3% [at 5.82 µM] (inactive) in test [4]. In [2], the activity change, negative = reduced viability was 2.61% [at 5.82 µM] (inactive). In addition, in [3], the activity change, negative = lower viability was 8.73% [at 5.82 µM] (inactive). The outcome in test [5] was “inactive [at 4.96 µM]”.

`Cc1cc(NC(=O)Nc2ccc(N(C)C)cc2)c2cc(F)cc(F)c2n1`: the Potency result in test [1], in test [2], in [3], in test [4], in test [6] and in test [5] was “inactive” in each case. In test [7], the activity change, negative = inhibition was -12.4% [at 27.1 µM].

As for `CN1C(C(=O)Nc2ccccn2)=C(O)c2sc(Cl)cc2S1(=O)=O`, the Potency is 24.3 µM (active) in test [1], 15.3 µM (active) in test [2], 24.3 µM (active) in test [3] and 15.3 µM (active) in test [4]. The Potency entry in test [8], in [10], in test [6] and in [5] was “inactive” in each case. The compound was classed as inactive in test [9] and in test [11]. For the same compound, the activity change, negative = inhibition in test [7] is 2.28%.

For the compound `COc1ccc2c(OCc3nnc4ccc(-c5ccccc5)nn34)ccnc2c1`, the Potency result in test [1], in test [2], in test [3], in [4], in [6] and in [5] was “inactive” each time. The activity change, negative = inhibition in [7] is -13.2%.

Turning to `CCOC(=O)c1c(CSc2ccccc2)n(C)c2cc(Br)c(O)c(CN(C)C)c12`, the Potency entry in [1], in [2], in [3], in test [4], in [12] and in test [6] was “inactive” each time. Besides, the Potency result in test [5] was “inactive”. In addition, in test [13], the Potency is 11.2 µM (active).

For `Cc1ccc(C2=Nc3ccc(Cl)cc3OC2)cc1`, the Potency result in test [1], in test [2], in [3], in test [4], in test [6] and in test [5] was “inactive” in each case.

On to `CC1CCN(c2cc(N3CCN(C)CC3)ccc2NC(=O)c2cc(C#N)c[nH]2)CC1`, for which the Potency result in test [1], in test [2], in [3], in [4], in test [6] and in test [5] was “inactive” throughout. For the same compound, in test [7], the activity change, negative = inhibition is -17.8%.

As to `Cc1ccccc1C(C(=O)NC1CCCCC1)N(C(=O)CNc1ccc(C#N)cc1)c1cccc(F)c1` (stereo not drawn), the Potency result in test [1], in test [2], in [3], in test [4], in [6] and in test [5] was “inactive” in each case. For the same compound, the activity change, negative = inhibition in [7] amounted to 1.58%.

For `CC1=C(C(=O)Nc2cc3cn[nH]c3cc2F)C(c2ccc(C(F)(F)F)cc2)CC(=O)N1` (stereo not drawn), the Potency result in test [1], in test [2], in [3], in test [4], in [6] and in test [5] was “inactive” in each case. Moreover, the activity change, negative = inhibition in [7] was -23.5%.

With `Cc1cnc(Nc2cccc(CN3CCOCC3)c2)nc1Nc1cccc(S(=O)(=O)NC(C)(C)C)c1`, the Potency entry in [1], in [2], in test [3], in [4], in test [6] and in [5] was “inactive” throughout.

As to `O=C(CN1C(=O)C2(CCCC2)NC[C@H]1c1cc(F)cc(F)c1)Nc1ccc2c(c1)C[C@@]1(C2)C(=O)Nc2ncccc21`, the Potency entry in test [1], in test [2], in [3], in [4], in test [6] and in test [5] was “inactive” each time. In test [7], the activity change, negative = inhibition was -13.1%.

Take `COC(=O)N1CCN(Cc2cccc(NC(=O)Nc3ccc(C)nc3)c2F)CC1`: the Potency entry in [1], in test [2], in test [3], in test [4], in test [6] and in test [5] was “inactive” in each case.

Take `COC1=C(OC)C(=O)C(CC=C(C)CCC=C(C)CCC=C(C)CCC=C(C)CCC=C(C)CCC=C(C)CCC=C(C)CCC=C(C)CCC=C(C)CCC=C(C)C)=C(C)C1=O`: the Potency result in [1], in [2], in test [3], in test [4] and in [5] was “inactive” in each case. Further, the outcome in [8] is “inactive [at 5.34 µM]”; in test [9] it was “inactive [at 5.34 µM]”; in [10] it was “inactive [at 5.34 µM]”; in test [11], “inactive [at 5.34 µM]”; in [6], “inactive [at 5.25 µM]”; in test [7], “inactive [at 5.25 µM]”.

As to `O=C(O)CCC=CCC[C@@H]1[C@H](N2CCCCC2)[C@@H](O)C[C@@H]1OCc1ccc(-c2ccccc2)cc1`, the Potency entry in test [1], in test [2], in test [3], in test [4], in [10] and in test [6] was “inactive” throughout. Besides, in [5], the Potency result is “inactive”. Besides, the result in test [9] and in test [11] was inactive.

On to `N#Cc1ccc(Oc2ccc3c(c2)COB3O)cc1`, for which the Potency entry in [1], in [2], in [3], in test [4], in test [10] and in [6] was “inactive” throughout. Moreover, the Potency result in test [7] and in test [5] was “inactive” in each case. For the same compound, the call in [9] was inactive. In addition, the activity change, negative = inhibition in test [7] was -3.74%.

For `CNC(=O)c1ccc(-c2cnc3ncc(Cc4ccc5ncccc5c4)n3n2)cc1F`, the Potency result in test [1], in [2], in test [3], in test [4], in test [6] and in [5] was “inactive” each time.

In [14], `CN1c2cc(O)c(N=NC(N)=O)cc2CC1S(=O)(=O)O` (stereo not drawn) came in with a parasite growth, % of DMSO control of 37.8%. This compound also came in with a parasite growth remaining, % of DMSO control (lower = more inhibition) in [15] of 64.1%. Moreover, the growth, % of control in test [16] worked out at 54.6%. Moreover, the Potency entry in test [1], in [2], in test [3], in test [4], in test [8] and in test [10] was “inactive” throughout. For the same compound, in test [5], the Potency result was “inactive”. The result in test [9] and in test [11] was inactive. Also, the activity change, negative = inhibition in test [7] stood at 4.67%.

The values above are taken from PubChem BioAssay (NCATS).
